Screening results as filed in PubChem.
SW480 rerep = induces DNA re-replication in SW480 colon adenocarcinoma cells | Potency, µM (top dose mostly 46.1 µM), for the others: at the highest dose re-replication activation, usual class: activators | 340,000 tested, 1.8% active | SW480 DNA re-replication, Hoechst DNA content imaging, 48 h; also: % of control where 0% means no effect; nearly all actives have a fitted effect of over 55% in size
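Image-based DNA-content assay: after two days of treatment, nuclei were labelled with the DNA dye Hoechst and imaged, and hits were compounds raising the count of nuclei showing high fluorescence intensity.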
ELG1 DNA repair = inhibitors of ELG1-dependent DNA repair in HEK293T cells | HEK293T ELG1-luciferase reporter, luminescence, 16 h; DNA damage induced by 5-fluorouridine | Potency, µM (highest dose often 46.1 µM), for inactives: at the top dose activity change, negative = inhibition, actives largely listed as inhibitors | 330,000 tested, 2.3% active | AID 504467; also: % is scaled to controls: 0 for no effect and ±100 for the full control effect; nearly all actives have a fitted effect of over 55% in size
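DMSO vehicle served as the neutral condition. Each well held 2,000 cells given 5-fluorouridine plus compound; after 16 hr at 37 °C/5% CO2, ONE-Glo was added and luciferase measured 30 min later.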
MCF10A rereplic = induces DNA re-replication in MCF 10a normal breast cells. MCF 10A DNA re-replication, Hoechst nuclear intensity, 48 h. AID 624296. Potency, µM (series often up to 46.1 µM), without a hit: at the highest dose activity, positive = re-replication, actives largely listed as activators. 350,000 tested, 2.9% active; also: % of control where 0% means no effect; nearly all actives have a fitted effect of over 50% in size
A-T KAP1 phos = potential ataxia-telangiectasia treatment | F2112 A-T fibroblasts, KAP-1 phosphorylation AlphaLISA; neocarzinostatin DNA damage 30 min before lysis | Potency, µM (series often up to 57.5 µM), for inactives: at the highest dose activation, hits mostly activators | 320,000 tested, 0.19% active; also: % of control where 0% means no effect; nearly all actives have a fitted effect of over 45% in size
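hTERT-immortalized A-T patient fibroblasts (F2112), 500 cells/well in OPTI-MEM, 1% FBS, got compounds for 60 min, then NCS for 30 min at 37C. Lysates were then assayed for phospho-KAP-1 by AlphaLISA (anti-pKAP1 donor, anti-KAP1 acceptor beads), 6 hr at 25C.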
ELG1 genotox = genotoxicity induction in ELG1-luciferase HEK293T cells; HEK293T ELG1-luciferase reporter, luminescence, 16 h; Potency, µM (doses to about 46 µM), for inactives: at the highest dose activity change, positive = activation, hits mostly activators; 330,000 tested, 1.3% active; AID 504466; also: % of control where 0% means no effect; nearly all actives have a fitted effect of over 60% in size
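Screening used a luciferase reporter fused to human ELG1 in HEK293T cells. Luminescence was read on a CCD plate imager after 16 hr exposure and 30 min ONE-Glo incubation.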
p53 reactivation = restores transcriptional activity of mutant p53. H1299 p53-A138V BP100-luciferase reporter, luminescence, 24 h. Potency, µM (series often up to 92.2 µM), inactives show at the highest dose activity change, positive = activation, most hits filed as activators. 320,000 tested, 0.063% active; also: % of control where 0% means no effect; nearly all actives have a fitted effect of over 45% in size
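p53-null H1299 cells stably carrying temperature-sensitive p53-A138V and a BP100-luciferase reporter were pinned with compounds (4-point, 1:5 series) and held 24 hrs at 37 deg C. Luminescence was read 10 min after detection reagent.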
Numbers without * were called inactive; ? = inconclusive; . = not tested or not shown; [ ] = remark or other dose. Compounds with a hit are over-represented: about 7.1% of the library has one in this group of screens. Calls follow the shape of the dose curve; as a rule, active = well fitted curve in the direction sought with a large enough effect; inconclusive = small, poorly fitted or top-dose-only effect, or another doubt; inactive = no such curve, though single readings can be large; an effect the other way counts as inactive or inconclusive. Potency is read from the fitted curve at half-maximal effect.

SMILES	SW480 rerep	ELG1 DNA repair	MCF10A rereplic	A-T KAP1 phos	ELG1 genotox	p53 reactivation
CCOc1ccc(C(NC(=O)c2ccco2)c2ccc(OC)c(OC)c2)cc1 (configuration not stated)	?	2%	3.7µM*	-8%	11%	-4%
COC(=O)CCC(=O)c1ccc(OC)c(Cl)c1	.	?	.	10%	-2%	-2%
CCN1CCN(C(C)CCc2ccccc2)CC1 (configuration not stated)	-1%	-4%	?	-1%	0%	.
COc1ccc(N2CC(O)=C(c3nc4ccccc4s3)C2=N)c(OC)c1	2%	-14%	11%	8%	2%	-3%
CCn1cc(/C=C/c2cc[n+](C)cc2)c2ccccc21	?	2.9µM*	16µM*	3.2µM*	-8%	-6%
COc1cc(/C=N/NC(=O)COc2cccc(F)c2)ccc1OS(=O)(=O)c1ccc(C)cc1	?	18µM*	?	6%	-15%	17%
Cc1ccc(/C=N/N=C/c2ccc(C)cc2)cc1	-1%	?	0%	-10%	21µM*	29%
Cc1cc(N/N=C/c2ccccc2[N+](=O)[O-])nc(-n2nc(C)cc2C)n1	23%	13µM*	7%	9%	0%	24%
O=C(NCCO)C(=O)Nc1cc2c3c(c1)CC(=O)N3CCC2	1%	5%	0%	-5%	1%[9.26 µM]	8%
CC1(C)CC(NC(=O)c2ccc(Cl)c(S(=O)(=O)N(Cc3ccccc3)c3ccccc3)c2)CC(C)(C)N1	?	-10%	?	-1%	9%	9%
CCOc1ccc(OCCCCn2cnc3ccccc3c2=O)cc1	7%[1.84 µM]	16µM*	-21%	0%	-4%	-2%
Cc1ccccc1/C=N/NC(=O)c1ccc(-n2cnnn2)cc1	-3%	-9%	6%	8%	-1%	-2%
Cc1ccccc1C(=O)NCC(=O)N1CCN(C/C=C/c2ccccc2)CC1	-4%	?	-1%	-3%	-2%	-1%
O=C(N/N=C/c1coc2ccccc2c1=O)c1ccc(Cl)cc1	1%	1%	-1%	-1%	-9%	-12%
CN(Cc1ccccc1F)Cc1cc(=O)oc2cc(O)c(Cl)cc12	?	9%	5.8µM*	14%	5%	2%
COC(=O)/C(=C1/Oc2cc(C)oc(=O)c2S1)C(F)(F)F	12µM*	?	5.8µM*	0%	-8%	-36%
Brc1ccc(/C=N/Nc2nc3ccccc3o2)cc1	-8%	?	5%	6%	?	?
CC(C)c1ccc(N)c(S(=O)(=O)O)c1	-21%	-9%	2%	3%	-2%	1%
Nc1c(-c2ccc3c(c2)OCCO3)oc2ccccc2c1=O	21µM*	?	18µM*	9%	10µM*	?
Cc1ccc(S(=O)(=O)N2CCCN(C(=O)CNC(=O)c3cccc(C)c3)CC2)cc1	7%	-7%	-4%	8%	0%	-7%
COc1cc(C=O)ccc1OCCCOc1ccc([N+](=O)[O-])cc1	-4%	-14%	2%	-2%	2%	1%
Cc1ccc(OCC(=O)N/N=C/C=C/c2ccco2)c(Br)c1	16µM*	0%	?	0%	8%	.
